Screens as filed in PubChem.
CBX7 AlphaScr: CBX7 chromodomain binding inhibitors, primary screen, biochemical, AlphaScreen; Chromobox protein homolog 7 (Homo sapiens), O95931; AlphaScreen His6-CBX7 / biotin-H3K27me3 peptide binding; active compounds read low; normalised signal (fraction of DMSO) (no concentration beside the values); actives 1.1% (n = 66,000); AID 1224903, 2016; in the data active = normalised signal below about 0.5
Target sequence (O95931 whole entry, looked up): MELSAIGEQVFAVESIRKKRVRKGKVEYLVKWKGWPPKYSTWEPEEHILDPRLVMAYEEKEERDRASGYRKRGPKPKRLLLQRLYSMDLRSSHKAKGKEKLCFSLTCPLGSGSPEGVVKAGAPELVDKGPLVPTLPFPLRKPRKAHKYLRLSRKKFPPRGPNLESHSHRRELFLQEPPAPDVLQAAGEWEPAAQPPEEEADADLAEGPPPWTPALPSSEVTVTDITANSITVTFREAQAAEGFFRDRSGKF
Numbers stand for hits; i = inactive. This is one part of a sample in which hits are shown more often than they occur.

SMILES	CBX7 AlphaScr
CCc1ccccc1NC(=O)CCCN1C(=O)c2cccnc2C1=O	i
CN(C)c1ccc(Nc2nc(-c3ccccc3Cl)nc3ccccc23)cc1	0.3
Cc1cccc(N2CCN(C(=O)c3cc(-c4ccncc4)nc4ccccc34)CC2C)c1 (stereo unspecified)	0.41
Cc1cccc2nc(-c3ccsc3)c(Nc3ccc4c(c3)OCO4)n12	i
CCOC(=O)c1sc2nc(C)nc(Nc3cccc(Cl)c3)c2c1C	i
CC(C)c1ccc(CNc2ccc3c(c2)ncn3C(C)(C)C)cc1	0.29
COc1ccccc1Nc1nc(C)nc2sc(C)c(C)c12	i
Cc1ccc(CNC(=O)c2cc(=O)n(Cc3cccc(C)c3)c3ccccc23)cc1	i
COc1cccc(CNc2ccc3c(c2)ncn3C(C)C)c1OC	i
CCCCn1cnc2cc(NCc3cccc(OC)c3)ccc21	0.36
COC(=O)c1ccccc1NC(=O)CCc1c(C)nc2c(-c3ccccc3)c(C)nn2c1C	i
Nc1ccc(Nc2nc(-c3ccc(Cl)cc3)cs2)cc1	i
COc1cc2[nH]c(=O)n(CCCC(=O)NC(C)CCc3ccccc3)c(=O)c2cc1OC (stereo unspecified)	i
Cc1cccn2c(Nc3ccccc3)c(-c3ccccn3)nc12	i
CCN(CC)S(=O)(=O)c1ccc2c(c1)N(CC(=O)NCc1ccc(F)cc1)C(=O)CO2	i
CCCCN(CCCC)S(=O)(=O)c1ccc(C(=O)Nc2nnc(COC)o2)cc1	0.16
CC(C)CC(=O)NC(c1cccs1)c1ccc2cccnc2c1O (stereo unspecified)	0.1
CCN(C(=O)Cn1nc(Cc2ccncc2)c2ccccc2c1=O)c1ccccc1F	i
O=c1c(-c2cc(Br)ccc2NCc2ccccc2)nc2ccccc2n1Cc1ccccc1	0.37
Cc1[nH]c2ccccc2c(=O)c1CN1CCC(C)CC1	i
CCCCN(CCCC)S(=O)(=O)c1ccc(C(=O)Nc2nnc(-c3ccc(Cl)s3)o2)cc1	i
COc1ccccc1-c1nnc(NC(=O)c2ccc(S(=O)(=O)N3CCC(C)CC3)cc2)o1	i
CCCC(=O)NC(c1ccc(C(C)C)cc1)c1cc(Cl)c2cccnc2c1O (stereo unspecified)	i
O=C(NCc1ccccc1)C1CCCN(S(=O)(=O)c2ccc(Br)s2)C1 (stereo unspecified)	i
CCCn1cnc2cc(NCc3ccc(OC)cc3OC)ccc21	i
SMILES	CBX7 AlphaScr
O=S(=O)(c1ccccc1)c1nc(-c2ccccc2F)oc1N1CCCCCC1	i
Cc1ccc(NC(=O)Nc2ccc(Cc3ccncc3)cc2)cc1C	i
Cc1ccccc1CN1CCN(CC(=O)NCCN2CCOCC2)C1=O	i
COc1ccc(Nc2c(-c3ccc(C)cc3)nc3sccn23)cc1OC	i
Cc1cccc(CS(=O)(=O)CC2Nc3ccc(C(=O)O)cc3NC2=O)c1 (stereo unspecified)	i
COc1cccc(CNc2ccc3c(c2)ncn3-c2ccccc2)c1OC	0.26
CCN(CC)S(=O)(=O)c1ccc(C(=O)Nc2nnc(-c3ccc(Cl)s3)o2)cc1	i
COc1cccc(CNC(=O)c2ccc3c(c2)N(Cc2cccc(Cl)c2)C(=O)c2ccccc2S3)c1	i
O=S(=O)(c1cccc(Cl)c1)N(CCCN1CCOCC1)Cc1cccs1	i
CCCc1ccc(OCc2nc(-c3ccc(NC(=O)Cc4ccc(OC)cc4)cc3)no2)cc1	i
CCCC(=O)Nc1ccc(Cl)c(-c2nc3ncccc3o2)c1	i
CCn1cc(C(=O)NCCCN2CCOCC2)c(=O)c2ccc(C)nc21	i
CC(C)(C)n1cnc2cc(NCc3ccccc3Cl)ccc21	0.4
COc1ccc(Cc2noc(-c3cc(-c4ccc(F)cc4)nc4ccccc34)n2)cc1	i
COc1ccc(-c2nnc(NC(=O)c3ccc(S(=O)(=O)N(C)Cc4ccccc4)cc3)o2)c(OC)c1	0.0014
COc1cc(S(=O)(=O)NCCc2c(C)[nH]c3ccc(F)cc23)c(C)cc1C	i
Cc1cc(-c2nc3ncccc3o2)ccc1NC(=O)C(C)(C)C	i
CCn1c(CCCNC(=O)c2ccc(Cl)cc2)nc2ccccc21	i
CCCC(=O)NC(c1ccccc1OC)c1cc(Cl)c2cccnc2c1O (stereo unspecified)	i
CN(Cc1ccccc1)S(=O)(=O)c1ccc(C(=O)Nc2ccc(-c3nc4ccccc4[nH]3)cc2)cc1	i
COc1ccc2c(c1)CCC(C1(O)C(=O)Nc3ccccc31)C2=O (stereo unspecified)	i
Cc1ccc(NC(=O)c2sc3nc(C)nc(N4CCCCC4C)c3c2C)c(Br)c1 (stereo unspecified)	i
COc1ccc(CCn2c(=O)c3cccnc3n(CC(=O)Nc3cccc(Cl)c3)c2=O)cc1OC	i
COC(=O)c1c[nH]n2c(NC3CCCCCC3)c(-c3ccc(Cl)cc3)nc12	i
O=C(CCc1ccccc1)NC(c1ccc(Cl)cc1)c1ccc2cccnc2c1O (stereo unspecified)	i
Cc1nc(Nc2cccc(C(F)(F)F)c2)c2c(C)c(C)sc2n1	0.45
CCCC(CCC)C(=O)Nc1ccc2c(c1)N(C(=O)CN(CC)CC)c1ccccc1CC2	i
Cc1ccc(NC(=O)CSc2nccn2-c2ccc(Cl)cc2)cc1Cl	i
CCCCn1cnc2cc(NCc3cccc(OC)c3OC)ccc21	i
COc1ccc(-c2cc3ccccc3n2CC(O)CN2CCCCC2)cc1 (stereo unspecified)	i
